Data from PubChem BioAssay (NCATS).
Inconclusive results are not listed. The source made the active and inactive calls. Calls come from the whole dose curve; as a rule, active = well fitted curve in the direction sought with a large enough effect; inconclusive = small, poorly fitted or top-dose-only effect, or another doubt; inactive = no such curve, though single readings can be large; an effect the other way counts as inactive or inconclusive.

Experiments:
NIH3T3 = test: qHTS assay to identify novel small-molecules to repurpose for Merkel cell carcinoma treatment (AID 1296009); details: MCC and control cell lines, CellTiter-Glo viability, 72 h; at 44.8 µM (top of the series) unless noted; note: nearly all actives have a fitted effect of over 60% in size
Method in brief: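 After compound transfer in DMSO, plates were kept 72 hr at 37 degree celsius. Luminescent ATP signal from CellTiter-Glo served as viability measure, normalized against DMSO and no-cell controls.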

C33A = test: Primary qHTS to identify gynecologic anti-cancer compounds using libraries of approved drugs and bioactive compounds (AID 1345084); details: Gynecologic cancer cell panel viability, ATPlite luminescence, 48 h; series mostly up to 57.5 µM; note: % is set by controls: 0 for no effect and ±100 for the full control effect; nearly all actives have a fitted effect of over 55% in size
Method in brief: (§1)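 ATP-based viability (ATPlite), 1,000 cells/well, 16 h pre-incubation, 48 h compound at 37 C, 5% CO2, 15 min RT before read.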

CAOV3 = test: as above; details: Gynecologic cancer cell panel viability, ATPlite luminescence, 48 h; series mostly up to 57.5 µM
Method in brief: as §1

CASKI = test: as above; details: Gynecologic cancer cell panel viability, ATPlite luminescence, 48 h; series mostly up to 57.5 µM
Method in brief: as §1

Es-2 = test: as above; details: Gynecologic cancer cell panel viability, ATPlite luminescence, 48 h; series mostly up to 57.5 µM
Method in brief: as §1

HeLa = test: as above; details: Gynecologic cancer cell panel viability, ATPlite luminescence, 48 h; series mostly up to 57.5 µM
Method in brief: as §1

Hek293T = test: as above; details: Gynecologic cancer cell panel viability, ATPlite luminescence, 48 h, control line for the selectivity index; series mostly up to 57.5 µM
Method in brief: as §1

JEG-3 = test: as above; details: Gynecologic cancer cell panel viability, ATPlite luminescence, 48 h; series mostly up to 57.5 µM
Method in brief: as §1

c1ccc(Cc2ncc3c(n2)CCNCC3)cc1
inactive: outcome (NIH3T3) | Potency (C33A) | Potency (CAOV3) | Potency (CASKI) | Potency (Es-2) | Potency (HeLa) | Potency (Hek293T) | Potency (JEG-3)

CC(C)(O)C1CC=C(C(=O)OCC2OC(Oc3c(O)cc(C(=O)O)cc3O)C(O)C(O)C2O)CC1 (stereo not drawn)
inactive: outcome (NIH3T3) inactive [at 17.4 µM] | Potency (C33A) | Potency (CAOV3) | Potency (CASKI) | Potency (Es-2) | Potency (HeLa) | Potency (Hek293T) | Potency (JEG-3)

C[C@@H]1O[C@@H](O[C@H]2[C@H](O[C@H]3[C@H](O[C@H]4CC[C@@]5(C=O)C(CC[C@]6(C)C5CC=C5C7CC(C)(C)C[C@@H](O)[C@]7(C)CC[C@]56C)C4(C)C)O[C@H](C(=O)O)[C@@H](O)[C@@H]3O)OC[C@@H](O)[C@@H]2O)[C@H](O)[C@H](O)[C@H]1O (stereo partly drawn)
inactive: outcome (NIH3T3) inactive [at 9.27 µM] | activity change, negative = cytotoxicity (C33A) 7.86% [at 11.6 µM] | activity change, negative = cytotoxicity (CAOV3) 38.3% [at 11.6 µM] | activity change, negative = cytotoxicity (CASKI) 0.905% [at 11.6 µM] | activity change, negative = cytotoxicity (Es-2) 9.36% [at 11.6 µM] | activity change, negative = cytotoxicity (HeLa) 2.37% [at 11.6 µM] | activity change, negative = cytotoxicity (Hek293T) -7.04% [at 11.6 µM] | activity change, negative = cytotoxicity (JEG-3) 9.31% [at 11.6 µM]

CC(C)C1=CCC(C)(O)C(OC2OC(CO)C(O)C(O)C2O)C1 (stereo not drawn)
inactive: outcome (NIH3T3) | Potency (C33A) | Potency (CAOV3) | Potency (CASKI) | Potency (Es-2) | Potency (HeLa) | Potency (Hek293T) | Potency (JEG-3)

CC(/C=C/C1(O)C(C)(C)CC(O)CC1(C)O)OC1OC(CO)C(O)C(O)C1O (stereo not drawn)
inactive: outcome (NIH3T3) inactive [at 17.4 µM] | Potency (C33A) | Potency (CAOV3) | Potency (CASKI) | Potency (Es-2) | Potency (HeLa) | Potency (Hek293T) | Potency (JEG-3)

CC(O)C(O)/C=C/C=C/C(=O)O[C@@H]1C=C2COC(=O)[C@]2(O)[C@@]2(C)CCCC(C)(C)C12 (stereo partly drawn)
inactive: outcome (NIH3T3) inactive [at 17.4 µM] | Potency (C33A) | Potency (CAOV3) | Potency (CASKI) | Potency (Es-2) | Potency (HeLa) | Potency (Hek293T) | Potency (JEG-3)

C[C@@H]1C[C@H](O)/C=C/[C@H](O)[C@@H](O)CC(=O)O1
inactive: outcome (NIH3T3) | Potency (C33A) | Potency (CAOV3) | Potency (CASKI) | Potency (Es-2) | Potency (HeLa) | Potency (Hek293T) | Potency (JEG-3)

C[C@@H]1CC[C@]2(C(=O)O)CC[C@]3(C(=O)O)C(=CCC4[C@@]5(C)CC[C@H](O[C@@H]6O[C@@H](C)[C@H](O[C@@H]7O[C@H](CO)[C@@H](O)[C@H](O)[C@H]7O)[C@@H](O)[C@H]6O)C(C)(C)C5CC[C@]43C)C2[C@H]1C (stereo partly drawn)
inactive: outcome (NIH3T3) inactive [at 17.4 µM] | Potency (C33A) | Potency (CAOV3) | Potency (CASKI) | Potency (Es-2) | Potency (HeLa) | Potency (Hek293T) | Potency (JEG-3)

CC1=CC[C@]2(C(=O)O[C@@H]3O[C@H](CO[C@@H]4O[C@H](CO)[C@@H](O[C@@H]5O[C@@H](C)[C@H](O)[C@@H](O)[C@H]5O)[C@H](O)[C@H]4O)[C@@H](O)[C@H](O)[C@H]3O)CC[C@]3(C)C(CCC4[C@@]5(C)C[C@@H](O)[C@H](O)[C@@](C)(CO)C5CC[C@]43C)C2C1C (stereo partly drawn)
inactive: outcome (NIH3T3) inactive [at 9.27 µM] | activity change, negative = cytotoxicity (C33A) 6.24% [at 11.6 µM] | activity change, negative = cytotoxicity (CAOV3) 6.14% [at 11.6 µM] | activity change, negative = cytotoxicity (CASKI) 4.37% [at 11.6 µM] | activity change, negative = cytotoxicity (Es-2) 6.73% [at 11.6 µM] | activity change, negative = cytotoxicity (HeLa) 3.93% [at 11.6 µM] | activity change, negative = cytotoxicity (Hek293T) -4.38% [at 11.6 µM] | activity change, negative = cytotoxicity (JEG-3) -1.63% [at 11.6 µM]

C=CCc1ccc(O[C@@H]2O[C@H](CO[C@@H]3O[C@H](CO)[C@@H](O)[C@H](O)[C@H]3O)[C@@H](O)[C@H](O)[C@H]2O)c(O)c1
inactive: outcome (NIH3T3) inactive [at 17.4 µM] | Potency (C33A) | Potency (CAOV3) | Potency (CASKI) | Potency (Es-2) | Potency (HeLa) | Potency (Hek293T) | Potency (JEG-3)

CC1(C)C(=O)C(C)(C)c2cc(C(=O)Nc3ccc(C(=O)O)cc3)ccc21
inactive: outcome (NIH3T3) | Potency (C33A) | Potency (CAOV3) | Potency (CASKI) | Potency (Es-2) | Potency (HeLa) | Potency (Hek293T) | Potency (JEG-3)

C=C1C(OC(C)=O)C(=O)C2C(C)(C)C(OC(C)=O)CCC2(C)C1CC(OC(C)=O)/C(C)=C/COC(C)=O (stereo not drawn)
inactive: outcome (NIH3T3) inactive [at 17.4 µM] | Potency (C33A) | Potency (CAOV3) | Potency (CASKI) | Potency (Es-2) | Potency (HeLa) | Potency (Hek293T) | Potency (JEG-3)

COc1cc(C[C@H]2COC(=O)[C@@H]2Cc2ccc(O)c(OC)c2)ccc1O
inactive: outcome (NIH3T3) | Potency (C33A) | Potency (CAOV3) | Potency (CASKI) | Potency (Es-2) | Potency (HeLa) | Potency (Hek293T) | Potency (JEG-3)

COC(=O)[C@H](CC1C=NC=N1)NCC12CC3CC(CC(C3)C1)C2 (stereo partly drawn)
inactive: outcome (NIH3T3) | Potency (C33A) | Potency (CAOV3) | Potency (CASKI) | Potency (Es-2) | Potency (HeLa) | Potency (Hek293T) | Potency (JEG-3)

C[C@@H]1O[C@@H](O[C@H]2[C@H](OC(=O)C34CCC5(C)C(=CCC6C7(C)CC(O)C(O[C@@H]8O[C@H](C(=O)O)[C@@H](O)[C@H](O)[C@H]8O)C(C)(C(=O)O)C7CCC65C)C3CC(C)(C)CC4O)O[C@H](C)[C@@H](O)[C@@H]2O)[C@H](O)[C@@H](O[C@@H]2OC[C@](O)(CO)[C@H]2O[C@@H]2O[C@H](CO)[C@@H](O)[C@H](O)[C@H]2O)[C@H]1O (stereo partly drawn)
inactive: outcome (NIH3T3) inactive [at 9.27 µM] | activity change, negative = cytotoxicity (C33A) -3.41% [at 6.55 µM] | activity change, negative = cytotoxicity (CAOV3) 7.58% [at 6.55 µM] | activity change, negative = cytotoxicity (CASKI) 3.56% [at 6.55 µM] | activity change, negative = cytotoxicity (Es-2) -1.29% [at 6.55 µM] | activity change, negative = cytotoxicity (HeLa) -4.39% [at 6.55 µM] | activity change, negative = cytotoxicity (Hek293T) 5.55% [at 6.55 µM] | activity change, negative = cytotoxicity (JEG-3) 16.4% [at 6.55 µM]

CC1(C)CC(=O)N(CCCCN2CCN(c3ncccn3)CC2)C(=O)C1
inactive: outcome (NIH3T3) | Potency (C33A) | Potency (CAOV3) | Potency (CASKI) | Potency (Es-2) | Potency (HeLa) | Potency (Hek293T) | Potency (JEG-3)
